# From PubChem BioAssay (Tox21)
# A number with no mark means an inactive call. Inconclusive results are not listed. Entries that show only a call come without a potency. Active and inactive are the calls of the source. Unless noted, calls come from the whole dose curve; as a rule, active = well fitted curve in the direction sought with a large enough effect in the repeat runs; inconclusive = weak or mixed curves; inactive = no such curve, though single readings can be large; an effect the other way counts as inactive or inconclusive.
# What was measured:
# [1] = qHTS assay to test for compound auto fluorescence at 535 nm (green) in HEK293 cells (AID 720680)
# [2] = qHTS assay to test for compound auto fluorescence at 460 nm (blue) in HEK293 cell free culture (AID 720681)
# Method in brief: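 Compounds were added to cell-free DMEM with 10% FBS and fluorescence read directly. The blue channel used 405 nm excitation and 460 nm emission, with triamterene as the reference fluorophore.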
# [3] = qHTS assay to test for compound auto fluorescence at 535 nm (green) in HEK293 cell free culture (AID 720682)
# Method in brief: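 DMEM + 10% FBS, cell-free; cpd or DMSO pinned in; Ex485/Em535 read; output as fluorescein-equivalent signal.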
# [4] = qHTS assay to test for compound auto fluorescence at 590 nm (red) in HEK293 cell free culture (AID 720683)
# Method in brief: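 Cell-free wells of DMEM with 10% FBS received compound, and intrinsic fluorescence was read at excitation/emission 540/590 nm. Values expressed as equivalence to Rose Bengal sodium.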
# [5] = qHTS assay to test for compound auto fluorescence at 590 nm (red) in HepG2 cell free culture (AID 720684)
# Method in brief: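 Compounds are added to culture medium (MEM, 10% FBS) lacking cells, then fluorescence is read at excitation 540 nm, emission 590 nm, with Rose Bengal sodium as the equivalency standard.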
# [6] = qHTS assay to test for compound auto fluorescence at 460 nm (blue) in HepG2 cell free culture (AID 720685)
# Method in brief: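 Compound (23 nL) or DMSO pinned into cell-free MEM with 10% FBS; blue fluorescence read at 405/460 nm excitation/emission, expressed as auto-fluorescence equivalency to triamterene.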
# [7] = qHTS assay to test for compound auto fluorescence at 535 nm (green) in HepG2 cell free culture (AID 720686)
# [8] = qHTS assay to test for compound auto fluorescence at 460 nm (blue) in HepG2 cells (AID 720687)
# Method in brief: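 HepG2 cells in MEM with 10% FBS, attached overnight at 37 C, were exposed to compound or DMSO for 1 hr at 37 C, 5% CO2. Blue fluorescence was read at 405/460 nm, with triamterene as reference fluorophore.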
# [9] = qHTS assay to identify small molecule antagonists of the glucocorticoid receptor (GR) signaling pathway - cell viability counter screen (AID 720693); note: nearly all actives have a fitted effect of over 55% in size
# [10] = qHTS assay for identifying genotoxic compounds that show differential cytotoxicity against isogenic chicken DT40 cell lines with known DNA damage response pathways - wild type cell line (AID 743012); note: nearly all actives have a fitted effect of over 60% in size; note: potency is the fitted concentration of half-maximal effect
# Method in brief: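 Using parental DT40 (300 cells/well), compounds delivered in DMSO incubate 40 h at 37 C/5% CO2. CellTiter-Glo reagent then stands 30 min at room temperature, and luminescence gives cell viability.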
# [11] = qHTS assay for identifying genotoxic compounds that show differential cytotoxicity against isogenic chicken DT40 cell lines with known DNA damage response pathways - Rev3 mutant cell line (AID 743014); note: nearly all actives have a fitted effect of over 55% in size; note: potency is the fitted concentration of half-maximal effect
# [12] = qHTS assay for identifying genotoxic compounds that show differential cytotoxicity against isogenic chicken DT40 cell lines with known DNA damage response pathways - Rad54/Ku70 mutant cell line (AID 743015); note: nearly all actives have a fitted effect of over 60% in size; note: potency is the fitted concentration of half-maximal effect
# [13] = qHTS assay to identify small molecule antagonists of the androgen receptor (AR) signaling pathway - cell viability counter screen (AID 743033; note: nearly all actives have a fitted effect of over 45% in size)
# [14] = molecular target: Androgen receptor (Homo sapiens) (UniProt P10275); assay: qHTS assay to identify small molecule antagonists of the androgen receptor (AR) signaling pathway (AID 743035; active = well fitted inhibition curve with a large enough effect in the signal ratio in the repeat runs, not every such curve was filed as active; the % refers to the signal ratio)
# Sequence of Androgen receptor (Homo sapiens) (P10275 whole entry, looked up): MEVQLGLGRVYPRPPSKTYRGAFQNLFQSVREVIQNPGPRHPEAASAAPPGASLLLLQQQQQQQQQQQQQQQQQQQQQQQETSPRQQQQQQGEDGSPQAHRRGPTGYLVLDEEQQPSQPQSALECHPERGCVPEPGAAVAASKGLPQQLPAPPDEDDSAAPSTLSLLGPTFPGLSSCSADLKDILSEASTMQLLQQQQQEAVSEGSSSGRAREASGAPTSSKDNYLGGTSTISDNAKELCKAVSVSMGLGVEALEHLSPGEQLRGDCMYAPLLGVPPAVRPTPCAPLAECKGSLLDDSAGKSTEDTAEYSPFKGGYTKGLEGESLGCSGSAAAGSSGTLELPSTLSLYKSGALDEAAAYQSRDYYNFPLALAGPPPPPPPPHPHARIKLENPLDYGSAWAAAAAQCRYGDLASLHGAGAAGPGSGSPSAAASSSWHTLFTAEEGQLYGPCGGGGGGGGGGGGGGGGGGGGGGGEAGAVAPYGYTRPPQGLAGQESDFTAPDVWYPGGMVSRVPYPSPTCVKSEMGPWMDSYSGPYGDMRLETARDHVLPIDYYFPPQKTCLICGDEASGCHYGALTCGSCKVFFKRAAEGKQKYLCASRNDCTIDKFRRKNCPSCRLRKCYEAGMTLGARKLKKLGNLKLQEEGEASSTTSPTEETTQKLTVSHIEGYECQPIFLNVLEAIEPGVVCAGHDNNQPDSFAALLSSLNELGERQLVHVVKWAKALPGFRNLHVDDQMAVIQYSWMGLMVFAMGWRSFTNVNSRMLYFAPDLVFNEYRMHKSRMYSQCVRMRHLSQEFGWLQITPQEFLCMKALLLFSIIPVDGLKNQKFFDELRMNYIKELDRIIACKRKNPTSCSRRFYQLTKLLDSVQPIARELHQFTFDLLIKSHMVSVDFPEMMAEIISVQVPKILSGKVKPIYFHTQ
# Method in brief: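 Using qHTS, AR-UAS-bla GripTite HEK293 cells received compound, then R1881, and were cultured 16 h at 37C/5% CO2 before a 2 h room-temperature LiveBLAzer B/G FRET substrate step and fluorescence measurement.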
# [15] = molecular target: Androgen receptor (Homo sapiens) (UniProt P10275); assay: qHTS assay to identify small molecule agonists of the androgen receptor (AR) signaling pathway (AID 743036; active = well fitted activation curve with a large enough effect in the signal ratio in the repeat runs, with a control signal flat, not every such curve was filed as active; the % refers to the signal ratio)
# Method in brief: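 Screening used 2,000 AR-bla HEK293 cells per well, treated 16 h at 37C with test compounds in DMSO alongside positive and DMSO-only controls; beta-lactamase activity was then read by LiveBLAzer B/G FRET fluorescence after 2 h at room temperature.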
# [16] = molecular target: Androgen receptor (Homo sapiens) (UniProt P10275); assay: qHTS assay to identify small molecule agonists of the androgen receptor (AR) signaling pathway using the MDA cell line (AID 743040; note: nearly all actives have a fitted effect of over 20% in size)
# Method in brief: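 Human breast carcinoma MDA-kb2 reporter cells (MMTV-luc, AR/GR elements) were treated for 16 h at 37C in 0% CO2 following a 5 h settling period. Signal was quantified by ONE-Glo luminescence.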
# [17] = qHTS assay to identify small molecule antagonists of the androgen receptor (AR) signaling pathway using the MDA cell line - cell viability counter screen (AID 743041; note: nearly all actives have a fitted effect of over 45% in size)
# Method in brief: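 Same-well cytotoxicity was assessed by CellTiter-Fluor in MDA-kb2 AR-luc cells after 16 h of compound treatment under R1881 agonism.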
# [18] = molecular target: Androgen receptor (Homo sapiens) (UniProt P10275); assay: qHTS assay to identify small molecule antagonists of the androgen receptor (AR) signaling pathway using the MDA cell line (AID 743042; note: nearly all actives have a fitted effect of over 55% in size)
# Method in brief: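 MDA-kb2 breast carcinoma cells carrying MMTV-luciferase (AR/GR responsive) were co-treated with compounds and the agonist R1881 for 16 h at 37C. Inhibition read as ONE-Glo luminescence; CellTiter-Fluor fluorescence measured in parallel for cytotoxicity.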
# [19] = molecular target: Glucocorticoid receptor (Homo sapiens) (UniProt P04150); assay: qHTS assay to identify small molecule agonists of the glucocorticoid receptor (GR) signaling pathway (AID 720691; active = well fitted activation curve with a large enough effect in the signal ratio in the repeat runs, not every such curve was filed as active; the % refers to the signal ratio)
# Sequence of Glucocorticoid receptor (Homo sapiens) (P04150 whole entry, looked up): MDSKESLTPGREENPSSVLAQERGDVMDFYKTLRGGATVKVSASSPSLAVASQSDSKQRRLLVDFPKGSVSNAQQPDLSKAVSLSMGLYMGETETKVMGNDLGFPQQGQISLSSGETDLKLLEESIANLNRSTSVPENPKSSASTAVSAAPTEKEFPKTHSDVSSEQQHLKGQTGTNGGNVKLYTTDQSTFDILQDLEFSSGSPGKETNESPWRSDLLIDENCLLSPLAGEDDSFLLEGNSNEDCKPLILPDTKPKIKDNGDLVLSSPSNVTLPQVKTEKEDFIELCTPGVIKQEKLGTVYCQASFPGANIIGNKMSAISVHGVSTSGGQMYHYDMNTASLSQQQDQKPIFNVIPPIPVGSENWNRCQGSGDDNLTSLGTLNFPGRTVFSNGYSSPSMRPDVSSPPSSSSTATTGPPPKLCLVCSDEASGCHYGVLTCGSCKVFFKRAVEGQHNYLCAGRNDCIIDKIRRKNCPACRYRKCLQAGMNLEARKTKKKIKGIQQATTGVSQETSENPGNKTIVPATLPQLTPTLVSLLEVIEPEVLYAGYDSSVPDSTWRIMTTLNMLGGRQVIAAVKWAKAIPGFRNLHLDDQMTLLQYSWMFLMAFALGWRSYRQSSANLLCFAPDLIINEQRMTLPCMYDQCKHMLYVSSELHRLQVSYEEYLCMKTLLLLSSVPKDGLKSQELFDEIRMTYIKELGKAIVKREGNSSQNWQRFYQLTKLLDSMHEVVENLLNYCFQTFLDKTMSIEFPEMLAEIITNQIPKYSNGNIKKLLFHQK
# Method in brief: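 Reporter read-out: fluorescence intensity following 2 h room-temperature LiveBLAzer B/G FRET substrate loading. Prior step: GR-bla HeLa cells held 4 h, then treated 18 h at 37 C.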
# [20] = molecular target: Glucocorticoid receptor (Homo sapiens) (UniProt P04150); assay: qHTS assay to identify small molecule antagonists of the glucocorticoid receptor (GR) signaling pathway (AID 720692; active = well fitted inhibition curve with a large enough effect in the signal ratio in the repeat runs, not every such curve was filed as active; the % refers to the signal ratio)
# Method in brief: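 Dexamethasone (5 nM final) stimulated a stably integrated GRE-beta-lactamase reporter in HeLa cells during 18 h co-incubation with compounds; signal was quantified as fluorescence intensity of B/G FRET substrate after 2 h.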
Structure (SMILES),outcome [1],outcome [2],outcome [3],outcome [4],outcome [5],outcome [6],outcome [7],outcome [8],Potency [9],Potency [10],Potency [11],Potency [12],Potency [13],Potency [14],outcome [15],outcome [16],Potency [17],Potency [18],Potency [19],Potency [20]
CCC1(c2ccccc2)CCC(=O)NC1=O (configuration not stated),inactive,inactive,inactive,inactive,inactive,inactive,inactive,inactive,inactive,inactive,inactive,inactive,inactive,inactive,inactive,inactive,inactive,inactive,,
CCOC(=O)c1ncn2c1CN(C)C(=O)c1c(I)cccc1-2,inactive,inactive,inactive,inactive,inactive,inactive,inactive,inactive,inactive,,inactive,,inactive,,,,inactive,,inactive,
CON(C)C(=O)Nc1ccc(Br)c(Cl)c1,inactive,inactive,inactive,inactive,inactive,inactive,inactive,inactive,,,61.1 µM (active),,inactive,,,,inactive,,inactive,
NNCc1ccccc1,inactive,inactive,inactive,inactive,inactive,inactive,inactive,inactive,,inactive,inactive,inactive,,,,,inactive,,inactive,
O=C(O)C(Br)(Br)Br,inactive,inactive,inactive,inactive,inactive,inactive,inactive,inactive,inactive,inactive,inactive,inactive,inactive,,,,inactive,,,
CCN[C@@H](C)Cc1cccc(C(F)(F)F)c1,inactive,inactive,inactive,inactive,inactive,inactive,inactive,inactive,inactive,,16.9 µM (active),21.3 µM (active),inactive,,,,inactive,,inactive,
CCN(CC)CCOC(=O)C(O)(c1ccccc1)c1ccccc1,inactive,inactive,inactive,inactive,inactive,inactive,inactive,inactive,inactive,inactive,inactive,inactive,inactive,,,,,,,
CC[C@H](N)c1ccccc1,inactive,inactive,inactive,inactive,inactive,inactive,inactive,inactive,inactive,inactive,inactive,inactive,inactive,inactive,inactive,inactive,inactive,inactive,,inactive
CCOP(=S)(OCC)SCCl,inactive,inactive,inactive,inactive,inactive,inactive,inactive,inactive,inactive,inactive,inactive,inactive,inactive,inactive,inactive,inactive,inactive,inactive,,inactive
CCCCS(=O)(=O)Cl,inactive,inactive,inactive,inactive,inactive,inactive,inactive,inactive,inactive,,inactive,inactive,inactive,,,,inactive,,inactive,
Cc1cccc2sc3nncn3c12,inactive,inactive,inactive,inactive,inactive,inactive,inactive,inactive,inactive,inactive,inactive,inactive,inactive,,,,inactive,,,
CCc1cc(OC)c(C[C@H](C)N)cc1OC,inactive,inactive,inactive,inactive,inactive,inactive,inactive,inactive,inactive,63.7 µM (active),71.5 µM (active),63.7 µM (active),inactive,,,,,,,inactive
CC[C@H](O)C(C[C@H](C)N(C)C)(c1ccccc1)c1ccccc1,inactive,inactive,inactive,inactive,inactive,inactive,inactive,inactive,inactive,62.3 µM (active),,,,,,,inactive,,,inactive
CNC(=O)Oc1ccccc1C(C)C,inactive,inactive,inactive,inactive,inactive,inactive,inactive,inactive,inactive,inactive,inactive,inactive,inactive,inactive,inactive,inactive,inactive,inactive,,
COc1ccc2c(C(=O)c3ccc(Cl)cc3)c(C)n(CC(=O)O)c2c1,inactive,inactive,inactive,inactive,inactive,inactive,inactive,inactive,inactive,inactive,inactive,inactive,inactive,,,,inactive,,,inactive
